Here are results for nine compounds from the supplement of paper PMC7156485.

Holding throughout (details): concentration: 10 µM; 24 h
Test [1] has as its system HCC1569. The test can be described thus: cell number relative to DMSO (% of DMSO); higher = more cells (less growth inhibition / toxicity). The method, boiled down:
(§1)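 Compounds were applied at 10 µM for 24 h at 37 °C, in triplicate, to HCC1569 and TDF cells. The cells were then fixed and stained for H1.0, and nuclei were counterstained with DAPI. Nuclear H1.0 intensity or cell number is reported relative to the plate control as a percent, taking the median of replicates. Smoothing for positional effects was applied to HCC1569 values only.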

Test [2] deals with TDF. The description is as above. The method, boiled down:
as §1

Test [3] concerns TDF. The test is described as follows: H1.0 immunofluorescence intensity relative to DMSO (% of DMSO); higher = stronger H1.0 induction, active = 120 or more. The method, boiled down: as §1
In test [4] the test system is HCC1569. The test can be described thus: H1.0 immunofluorescence intensity relative to DMSO (% of DMSO); higher = stronger H1.0 induction, active = 140 or more. The method, boiled down: as §1

Structures are written as SMILES.
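Throughout, for H1.0 immunofluorescence intensity relative to DMSO: TDF is a line of transformed human dermal fibroblasts of mesenchymal origin.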
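Throughout, for cell number relative to DMSO: TDF denotes transformed human dermal fibroblasts of mesenchymal origin.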

Regarding `COc1cc(C2Oc3cc(C4Oc5cc(O)cc(O)c5C(=O)C4O)ccc3OC2CO)ccc1O` (stereo unspecified) [Silymarin], the cell number was 102 in the test with HCC1569 [1] and 93.6 with TDF [2]. Further, the values for the H1.0 immunofluorescence intensity with TDF [3] and in the test on HCC1569 [4] were 95.5 (inactive) and 88.3 (inactive), respectively.
Regarding `C=C1NC(=O)C2=C(CCSC2)N1`, the values for the cell number with HCC1569 [1] and in the test with TDF [2] were 102 and 99.5, respectively. Also, the H1.0 immunofluorescence intensity was 95.5 (inactive) with TDF [3] and 92.2 (inactive) in the test with HCC1569 [4].
The corresponding values for `Cl.Cn1ccc2cc3c(cc21)CCN3C(=O)Nc1cccnc1` are 101, 112, 87.9 (inactive) and 100 (inactive).
For `COc1cc(=O)n(C)c2c(OCC(O)C(C)(C)O)cccc12` (stereo unspecified) [Foliosidine], in that order: 103, 112, 93.5 (inactive) and 93.7 (inactive).
As to `CS(=O)(=O)O.Cc1ccc(N(CC2=NCCN2)c2cccc(O)c2)cc1` [Phentolamine mesylate], the cell number amounted to 99 in the test with HCC1569 [1] and 105 in the test with TDF [2]. Further, the H1.0 immunofluorescence intensity was 97.7 (inactive) in the test with TDF [3] and 99.6 (inactive) in the test on HCC1569 [4].
For `COC(=O)C1=C(C)NC(C)=C(C(=O)OCC(C)C)C1c1ccccc1[N+](=O)[O-]` (stereo unspecified) [Nisoldipine], in that order: 94.9, 104, 89.9 (inactive) and 116 (inactive).
As to `Cc1cn2cc(C(=O)N(C)CCO)cc(N[C@@H]3CCOc4cccc(C)c43)c2n1`, the cell number was 97.8 in the test on HCC1569 [1] and 104 in the test on TDF [2]. The H1.0 immunofluorescence intensity with TDF [3] was 94 (inactive); in the test on HCC1569 [4], 106 (inactive).
For `COc1cc(-c2oc3cc(O)cc(O)c3c(=O)c2OC2OC(CO)C(O)C(O)C2O)ccc1O` (stereo unspecified) [Isorhamnetine-3-glucoside], in that order: 102, 98.2, 97.6 (inactive) and 85.8 (inactive).
The corresponding values for `CC(C=CC=C(C)C=CC1=C(C)CCCC1(C)C)=CC=CC=C(C)C=CC=C(C)C=CC1=C(C)CCCC1(C)C` are 101, 106, 101 (inactive) and 103 (inactive).
